USP28 inh – inhibitors of human USP28 deubiquitinase; purified USP28, Ub-rhodamine cleavage fluorescence, 30 min; inhibition, % at 25 µM; actives 3% (n = 47,000)
OTUD3 inh – inhibitors of human OTUD3 deubiquitinase | OTU domain-containing protein 3 (Homo sapiens), Q5T2D3 | purified OTUD3, Ub-rhodamine fluorescence, 2 h | inhibition, % at 25 µM | actives 0.7% (n = 47,000)
USP30 block – inhibitors of human USP30 deubiquitinase; Ubiquitin carboxyl-terminal hydrolase 30 (Homo sapiens), Q70CQ3; actives 5.3% (n = 47,000); inhibition, % at 25 µM; purified USP30, Ub-rhodamine cleavage fluorescence
USP17 inh – inhibitors of human USP17 deubiquitinase; inhibition, % at 50 µM; AID 1645855, 2021; actives 6.5% (n = 47,000); purified USP17, Ub-rhodamine cleavage fluorescence, 3 h; Ubiquitin carboxyl-terminal hydrolase 17-like protein 5 (Homo sapiens), A8MUK1
Target sequence (A8MUK1 whole entry, looked up): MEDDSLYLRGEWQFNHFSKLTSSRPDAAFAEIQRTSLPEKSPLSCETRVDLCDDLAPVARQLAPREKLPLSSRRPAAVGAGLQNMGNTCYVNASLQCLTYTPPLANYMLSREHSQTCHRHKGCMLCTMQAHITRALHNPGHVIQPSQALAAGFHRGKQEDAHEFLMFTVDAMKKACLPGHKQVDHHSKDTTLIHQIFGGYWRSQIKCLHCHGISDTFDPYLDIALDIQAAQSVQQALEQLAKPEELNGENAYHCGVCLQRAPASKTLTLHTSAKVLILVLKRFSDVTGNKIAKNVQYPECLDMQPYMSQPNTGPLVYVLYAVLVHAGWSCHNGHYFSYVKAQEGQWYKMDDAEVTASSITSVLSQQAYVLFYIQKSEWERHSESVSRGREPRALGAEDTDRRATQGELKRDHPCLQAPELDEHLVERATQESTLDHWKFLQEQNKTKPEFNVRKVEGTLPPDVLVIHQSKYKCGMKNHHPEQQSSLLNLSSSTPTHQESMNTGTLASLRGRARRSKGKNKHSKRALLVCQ
Active calls of the source: *; x = not tested or not shown. Rows were chosen to be rich in hits. Some 11% of all compounds tested hit in one or more screens of this group. Rule as the data show it: active = inhibition above about 30%; inactive = the rest.

SMILES	USP28 inh	OTUD3 inh	USP30 block	USP17 inh
Cc1ncccc1Oc1nccnc1C1CCCN(C(=O)c2cnccn2)C1 (centres undefined)	5	8	18	12
Cc1cccc(-c2noc(CCn3c(=O)[nH]c4ccccc4c3=O)n2)c1	30*	5	18	61*
Cn1c(CNS(=O)(=O)c2ccc(Br)cc2)nnc1SCc1ccc(Cl)c(Cl)c1	41*	21	35*	0
COc1ccccc1NC(=O)COc1cc(C)nc(-c2ccc(C)cc2)n1	20	20	62*	56*
O=C(Nc1cc(F)c2nc(N3CCCC3)ccc2c1)c1ccco1	0	-17	-138	56*
Cc1c(-c2noc(-c3ccco3)n2)nnn1-c1ccccc1	x	-2	x	4
Cc1c(C(=O)N=CN(C)C)sc(C#N)c1-c1ccccc1	7	4	32*	18
O=C(c1ccoc1)N1CCC(Nc2ncnc3c2CCC3)CC1	9	7	17	0
CCC(C(=O)Nc1ncc2c(n1)CC(c1ccc(OC)cc1)CC2=O)c1ccccc1 (centres undefined)	5	5	13	7
Cc1cccc(NC(=O)c2ccn(COc3ccc(F)cc3F)n2)c1C	51*	5	16	9
CCN(CC)c1nc(F)c2c(c1F)S(=O)(=O)CCN2Cc1ccccc1	16	15	24	64*
CS(=O)(=O)N1CCCC(C(=O)Nc2ccccc2)CC1 (centres undefined)	x	3	x	1
COc1ccc(CC(=O)Nc2cnc3ccc(C(=O)NCc4ccncc4)cn3c2=O)cc1	2	5	-14	30*
Cc1ccccc1C(=O)Nc1ccccc1-c1cnn(-c2ccccc2)c1	19	5	7	29
O=C(CCc1nnc2n(Cc3ccccc3)c(=O)c3ccccc3n12)NCC1CCCO1 (centres undefined)	12	12	30*	11
Cc1ccc(S(=O)(=O)N2CCC3(CC2)NC(=O)c2ccccc2N3)c(C)c1	3	1	-5	62*
O=C(O)c1ccccc1C(=O)N1CCN(c2ccc(C(F)(F)F)cn2)CC1	3	9	32*	19
CCc1noc(-c2c(C)cc(C)n2CC(=O)Nc2ccc(C)cc2C)n1	-16	-9	-66	-8
Cc1ccc(OCc2nc(CC(=O)N3CCCCC3)cs2)cc1	2	-7	-11	-13
O=C(Nc1cccc(-c2noc(C3CC3)n2)c1)C1CC(=O)N(c2ccccc2)C1 (centres undefined)	-4	-6	-3	40*
Cc1ccc(-c2noc(-c3cn(Cc4ccc(N)cc4)cn3)n2)cc1	4	-13	-3	0
COc1ccc(N2CCN(CCCNC(=O)c3ccc4c(=O)n(CCc5ccccc5)c(=O)[nH]c4c3)CC2)cc1	9	10	20	25
Cc1ccc(S(=O)(=O)N2CCCC(c3nnc4ccccn34)C2)cc1C (centres undefined)	12	8	12	16
O=C(CSc1ncnc2c1oc1ccccc12)Nc1ccc2c(c1)OCCO2	-1	1	-16	65*
COc1ccccc1NC(=O)c1ccccc1NC(=O)C1CC(=O)N(c2ccccc2)C1 (centres undefined)	-3	-8	-24	-18
SMILES	USP28 inh	OTUD3 inh	USP30 block	USP17 inh
Clc1ccc2[nH]c3c(N4CCSCC4)ncnc3c2c1	-27	-23	-69	23
COc1ccccc1-c1nc2c3cnn(-c4ccc(C)cc4)c3ncn2n1	11	16	30	30
COc1ccc(C(=O)Nc2cccc(C(=O)OCC(=O)c3ccc(Br)cc3)c2)cc1OC	0	3	8	34*
O=C(OCC(=O)N1CCc2ccccc21)c1cc([N+](=O)[O-])ccc1NCCO	x	8	x	60*
O=C(CCCn1c(=O)c2ccccc2n(CC(=O)Nc2ccc(Br)cc2F)c1=O)NCc1ccccc1Cl	15	11	-15	41*
O=C(c1ccccc1)c1c(-c2ccccc2)oc2ccc(NS(=O)(=O)c3ccc(Cl)cc3)cc12	25	10	26	10
Cc1ccc(C)c(N(CC(=O)NCCN2CCOCC2)S(=O)(=O)c2ccccc2)c1	7	11	19	7
Cc1ccc(CNC(=O)Cn2c(=O)cc(-c3nc(C)no3)c3ccccc32)cc1	-6	-4	-7	42*
O=C(CCc1ccc2[nH]ccc2c1)NCc1ccc(F)cc1	-23	-21	-55	-21
O=C(Nc1nnc2n1CCCS2)c1cccc(Cl)c1	59*	3	12	-23

Assay outcomes from PubChem.
